± gives the standard deviation of the averaged measurements.
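Further: TDF denotes transformed human dermal fibroblasts of mesenchymal origin.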

The test system of this experiment is HCC1569. Nature of the experiment: cell number relative to DMSO (% of DMSO); higher = more cells (less growth inhibition / toxicity). The settings on record: concentration: 10 µM; 24 h. An outline of the steps: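 HCC1569 and TDF cells were seeded at 800 per well in 384-well plates in RPMI with 10% FBS and treated with compounds at 10 µM for 24 h at 37 °C, in triplicate. After fixation in 3.7% formaldehyde, cells were stained with a rabbit anti-H1.0 antibody, an AlexaFluor 647 secondary and DAPI, and six fields per well were imaged at ×10. H1.0 nuclear intensity or cell number is given as percent of the plate control, using the median of replicates, with HCC1569 values smoothed for positional effects.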
In the case of `COCc1nc2c([nH]1)c(=O)n(C)c(=O)n2CC(C)C` [8-Methoxymethyl-3-isobutyl-1-methylxanthine], the cell number is 104.

On to `O=c1c(O)c(-c2cc(O)c(O)c(O)c2)oc2cc(O)cc(O)c12` [Myricetin], for which the cell number was 102 ± 3.7.

`CCCS(=O)(=O)Nc1ccc(F)c(C(=O)c2c[nH]c3ncc(Cl)cc23)c1F`: the cell number stood at 96.8.

`CCCNC(=O)NS(=O)(=O)c1ccc(Cl)cc1` [Chlorpropamide] gave a cell number of 101.

`O=C(Nc1cccc(Cl)c1)Nc1ncc(CCNc2ncnc3ccsc23)s1` displayed a cell number of 66.1.

For the compound `COc1c(O)cc2oc(-c3ccc(O)cc3)cc(=O)c2c1O` [5,7-dihydroxy-2-(4-hydroxyphenyl)-6-methoxy-4H-chromen-4-one], the cell number stood at 92.6.

In turn, `Cc1ccc(NC2=CC(=O)c3sc(C)nc3C2=O)cc1` [Cdk4 Inhibitor III] returned a cell number of 26.6.

For the compound `CC(=O)C1(O)CCC2C3CCC4=CC(=O)CCC4(C)C3CCC21C` (stereo not drawn) [17alpha-hydroxyprogesterone], the cell number was determined as 98.8.

In turn, `COc1cc2c(cc1O)CCC1C2CCC2(C)C(O)CCC12` (stereo not drawn) [2-methoxyestradiol] returned a cell number of 54.3.

For the compound `CCCn1c(=O)c2[nH]c(-c3ccc(OCC(=O)NCCN)cc3)nc2n(CCC)c1=O` [Xanthine amine congener], the cell number was 97.6.

Compound `CCOC(=O)C1=C(COCCN)NC(C)=C(C(=O)OC)C1c1ccccc1Cl` (stereo not drawn) [Amlodipine] displayed a cell number of 98.4.

`N=C1Sc2ccccc2C2=NCCCN12` yielded a cell number of 100.

For the compound `CNC1CC2OC(C)(C1OC)n1c3ccccc3c3c4c(c5c6ccccc6n2c5c31)C(=O)NC4O` (stereo not drawn), the cell number worked out at 20.4.
